# From PubChem BioAssay AID1851 (National Center for Advancing Translational Sciences (NCATS), 2009)
# About 2,600 (16%) of roughly 16,000 compounds were called active. About 20% were inconclusive and are not listed. Calls come from the whole dose curve; as a rule, active = well fitted curve in the direction sought with a large enough effect; inconclusive = small, poorly fitted or top-dose-only effect, or effect the other way; inactive = no such curve, though single readings can be large or run the other way. Only a sample is shown.
# Target: Cytochrome P450 2D6 (Homo sapiens) (UniProt P10635)
# Sequence (P10635 whole entry, looked up): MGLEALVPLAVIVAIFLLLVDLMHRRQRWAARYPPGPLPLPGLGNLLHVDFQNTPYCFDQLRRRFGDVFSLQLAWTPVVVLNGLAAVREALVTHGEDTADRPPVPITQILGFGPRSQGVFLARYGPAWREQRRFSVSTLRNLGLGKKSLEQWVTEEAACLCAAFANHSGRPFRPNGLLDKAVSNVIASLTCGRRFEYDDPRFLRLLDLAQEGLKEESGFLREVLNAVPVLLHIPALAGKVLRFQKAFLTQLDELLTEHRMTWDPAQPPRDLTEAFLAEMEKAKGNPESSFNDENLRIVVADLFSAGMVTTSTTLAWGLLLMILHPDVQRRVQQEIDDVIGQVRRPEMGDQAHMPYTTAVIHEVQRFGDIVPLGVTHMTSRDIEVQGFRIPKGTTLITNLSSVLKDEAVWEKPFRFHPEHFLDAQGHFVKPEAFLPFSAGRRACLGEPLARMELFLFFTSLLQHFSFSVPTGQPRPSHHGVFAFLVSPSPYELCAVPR
# Experiment: Cytochrome panel assay with activity outcomes
# Conditions: recombinant CYP, pro-luciferin dealkylation, luminescence, p450-cyp2d6; series mostly up to 57.1 µM
# Experimental: The P450 gene superfamily is involved in the metabolism and clearance of xenobiotics. This assay used various human CYP P450 isozymes to measure the dealkylation of various pro-luciferin substrates to luciferin. The luciferin is then measured by luminescence after the addition of a luciferase detection reagent. Pro-luciferin substrate concentration in the assay was equal to its KM for its CYP P450 isozyme. Inhibitors and some substrates limit the production of luciferin, and decrease measured luminescence.
# NCGC Assay Protocol Summary:
# 1, Reagent, 2 uL, Isozyme and Pro-Luciferin
# 2, Library compounds, 23 nl, 40 uM to 0.24 nM dilution series
# 3, Controls, 23 nl, Isozyme specific inhibitor
# 4, Reagent, 2 uL, NADPH regeneration solution
# 5, Incubation time, 60 min, Isozyme specific temperature
# 6, Reagent, 4ul, Detection reagent
# 7, Incubation time, 20 min, Isozyme specific temperature
# 8, Detection, 1 sec, ViewLux luminescent read
# The luciferase-based P450-GloTM Screening Systems were obtained from Promega (Madison, WI) for CYP 1A2 (V9770), CYP 2C9 (V9790), CYP2 C19 (V9880), CYP 2D6 (V9890), and CYP 3A4 Luciferin-PPXE (V9910) and were adapted for 1,536-well microplates and an automated protocol. The control compounds furafylline for 1A2 (F124), sulfaphenazole for CYP 2C9 (S0758), ketoconazole for CYP 2C19 (K1003), quinidine for 2D6 (Q3625), and ketoconazole for 3A4 (K1003) were purchased from Sigma Aldrich (St. Louis, MO). Recombinant P450 enzymes were obtained from baculovirus constructs expressed in insect cells (BD/Gentest).
# Medium-binding white solid Kalypsys plates used. Mixtures kept on ice. 1A2: 10 nM 1A2, 100 uM Luc-ME, 100 mM KPO4; 2C9: 10 nM 2C9, 100 uM Luc-H, 25 mM KPO4; 2C19: 5 nM 2C19, 10 uM Luc-H EGE, 50 mM KPO4; 2D6: 5 nM 2D6, 30 uM Luc-ME EGE, 100 mM KPO4; 3A4: 10 nM, 25 uM Luc-PPXE. All amounts are reflected in their final concentration, working concentration is 2x.
# NADPH regeneration solution: 1.3 mM NADP+, 3.3 mM glucose-6-phosphate, 3.3 mM MgCl2, 0.4 U/mL glucose-6-phosphate dehydrogenase for all isozymes, 200 mM KPO4 for 3A4. Mixture prepared at RT but kept on ice during automated run.
# RT incubation in auxilliary plate hotel for 1A2, 2D6, and 3A4; 37C for 2C9 and 2C19.
# Keywords: P450, CYP1A2, CYP2C19, CYP2C9, CYP2D6, CYP3A4, Luciferase, MLSMR, MLSCN, NIH Roadmap, qHTS, NCGC
# % is set by controls: 0 for no effect and ±100 for the full control effect.
Compound,AC50,"activity, negative = inhibition"
CCNC(=S)NNC(=O)c1cccc(Br)c1,inactive,
CC(C)Cc1nc(N2CCN(C(=O)c3ccccc3)CC2)c(C#N)c2c1CCC2,inactive,
COc1ccc(O)c(/C=N/NC(=O)CSc2nnc(C)n2-c2ccccc2)c1,inactive,
CC[C@H]1C2=C3C(CC[C@H]4C(OCc5ccc(F)cc5C(F)(F)F)OC[C@](C)([C@@H]34)N(C(=O)OC(C)(C)C)C2)C2COC(=O)OCC21 (stereo not given in full),inactive,
Nc1nc(=O)c2[nH]cnc2n1O,,-6.92% [at 11.4 µM] (inactive)
O=C(Nc1ccc2ccccc2c1)c1onc2c1CCCC2,inactive,
Cc1cc(C)c(C#N)c(Oc2ccc(F)cc2)n1,inactive,
CS(=O)(=O)N1CCC2(CC1)CN(Cc1cc(C(F)(F)F)cc(C(F)(F)F)c1)C2,0.398 µM (active),
N#C/C(=C/N1CCOCC1)c1ccccc1,inactive,
NCCCCNCCCN,inactive,
c1ccc2c(CN3CCN(Cc4c[nH]c5ccccc45)CC3)c[nH]c2c1,2.51 µM (active),
CSc1nnnc2ccccc12,,0.441% [at 11.4 µM] (inactive)
COc1cccc(Nc2ncc3nc(-c4cccs4)c(=O)n(-c4ccccc4)c3n2)c1,inactive,
Clc1ccccc1-c1cncnc1NCc1cccs1,10 µM (active),
Cc1nc2ccccn2c1C(=O)N/N=C/c1ccccc1[N+](=O)[O-],inactive,
O=C(N/C(=C/c1ccc(Br)cc1)c1nc2ccccc2[nH]1)c1ccco1,12.6 µM (active),
CCCn1nc2cc(C(=O)NCCc3ccc(C)cc3)ccc2c1OCC,3.55 µM (active),
NC(=O)c1cc[n+](CC2=C(C(=O)O)N3C(=O)[C@@H](NC(=O)[C@H](c4ccccc4)S(=O)(=O)[O-])[C@@H]3SC2)cc1,inactive,
COc1ccc2c(c1)OC1=C(C(=O)CCC1)C2C1=C(O)CCCC1=O (stereo not given),inactive,
COc1ccc(-c2nc3cnc(N4CCNCC4)nc3n(Cc3cccs3)c2=O)cc1,inactive,
C=CC(=O)NC(NC(=O)C=C)c1ccc(Br)cc1,inactive,
Cc1nc2c3cnn(-c4ccc(C)c(C)c4)c3ncn2n1,inactive,

Compound,AC50,"activity, negative = inhibition"
Cc1ccc(CONC(=O)/N=C/N(C)C)cc1,inactive,
O=c1c(CCc2ccccc2)nc2cnc(Oc3cccc(Cl)c3)nc2n1C[C@H]1CCCO1,inactive,
Cc1ccc(S(=O)(=O)n2c3ccccc3c3nnc(C(=O)c4ccccc4)nc32)cc1,,-14.9% [at 11.4 µM] (inactive)
Cc1ccc(C2Nc3ccccc3C(=O)N2Cc2ccco2)cc1 (stereo not given),inactive,
CCNC(=S)NNC(=O)c1cc(CC(C)C)nc2ccccc12,inactive,
CCSc1nnc(NC(=O)Cc2ccc(OC)c(OC)c2)s1,inactive,
CCc1cc2c(nc1CC)CCN(CC/C(C)=N/O[C@@H]1O[C@H](COC(C)=O)[C@H](OC(C)=O)[C@H](OC(C)=O)[C@H]1OC(C)=O)C2,3.98 µM (active),
Cc1noc(C)c1-c1ccc2ncnc(NCc3cccs3)c2c1,20 µM (active),
CC1CC(C)CN(C(=O)CNS(=O)(=O)c2ccc(Br)s2)C1 (stereo not given),3.16 µM (active),
CNC(=O)CCc1nc(-c2ccc(C(C)(C)C)cc2)no1,inactive,
O=C(Nc1cnn(Cc2ccc(Cl)cc2)c1)c1ccc([N+](=O)[O-])cc1,inactive,
Cc1cccc[n+]1CC(=O)Nc1ccc([N+](=O)[O-])cc1Cl,inactive,
CN(C)c1ccc(/C=C2/C(=O)N(c3ccc([N+](=O)[O-])cc3)N=C2N2CCOCC2)cc1,inactive,
Cc1c(C)c(C)c(CC2(C)CSC2)c(CC2(C)CSC2)c1C,,7.89% [at 11.4 µM] (inactive)
O=C(CSCc1cccc(Cl)c1)N/N=C/c1ccc(OCC(=O)N2CCCCC2)cc1,17.8 µM (active),
COc1ccc(S(=O)(=O)N2CCC(NC(=O)Nc3ccc(C)cc3)CC2)cc1,inactive,
Oc1c(Br)cc(CN(Cc2cc(Br)c(O)c(Br)c2)C2CCCCC2)cc1Br,2.51 µM (active),
Cc1cccc(CNc2ncnc3ccc(-c4ccoc4)cc23)c1,10 µM (active),
O=c1c(-c2cccs2)nc2cnc(N3CCOCC3)nc2n1-c1ccccc1,inactive,
CCCc1nnc(NC(=O)Cn2cnc3ccccc3c2=O)s1,inactive,
COC(=O)C1=C(C)C(c2ccc(OC)cc2)NC(=S)N1 (stereo not given),inactive,
CS(=O)(=O)N1CCC2(CC1)CN(c1ccccc1)C2,1.26 µM (active),

Compound,AC50,"activity, negative = inhibition"
Cc1ccc2cc3cc(C(=O)N4CCCCC4C)oc3nc2c1 (stereo not given),inactive,
Cc1cc(N2C(=O)C(O)=C(C(=O)c3ccco3)C2c2ccc(O)cc2)no1 (stereo not given),inactive,
CCc1cc(C(=O)OC)c(NC(=O)CCCC(=O)O)s1,inactive,
N[C@@H](Cc1c[nH]c2ccccc12)C(=O)O,inactive,
COC(=O)c1sccc1NC(=O)c1cc(-c2ccc(C)cc2C)nc2ccccc12,inactive,
CN1CCN(c2ncnc3ccc(-c4cccc(C#N)c4)cc23)CC1,inactive,
CSc1nsc(SCc2ccc(Cl)cc2)n1,inactive,
O=C(O)C[C@@H](C(=O)O)C1c2ccccc2-c2ccccc21,,6.65% [at 11.4 µM] (inactive)
CC(C)(C)c1onc(OCP(=O)(O)O)c1C[C@@H](N)C(=O)O,inactive,
CN(C)CCCc1c2ccccc2nc2ccc(Cl)cc12,1.58 µM (active),
COC(=O)c1sccc1NC(=O)c1cc(-c2ccc(C)cc2)nc2ccccc12,inactive,
N#Cc1c(NC(=O)CCN2C(=O)c3ccccc3C2=O)oc(-c2ccccc2)c1-c1ccccc1,inactive,
CCOc1cccc(/C(O)=C2/C(=O)C(=O)N(Cc3ccco3)C2c2ccncc2)c1 (stereo not given),inactive,
O=C(c1cccc(F)c1)N1CCC2(CC1)CN(c1ccc(-c3ccccc3)cc1)C2,inactive,
CC(C)Cn1c(C(C)C)nc([N+](=O)[O-])c1S(=O)(=O)c1ccc(F)cc1,inactive,
CC(C)c1cccc2nc3c(c([Si](C)(C)C(C)(C)C)c12)Cn1c-3cccc1=O,inactive,
CCC(=O)N1CCN(c2ccc(NC(=O)c3cccs3)cc2)CC1,inactive,
COC(=O)c1ccccc1OCC(=O)N1CCN(c2ccc(Cl)cc2)CC1,inactive,
CC(Oc1ccc(-c2ccccc2)c(F)c1)c1ccn(S(=O)(=O)c2ccc(Cl)cc2)n1 (stereo not given),inactive,
CCOC(=O)c1cnc2c(cnn2CC)c1NN=C(C)C,inactive,
Cc1ccccc1N(C(=O)Cc1cccs1)C(C(=O)NCC1CCCO1)c1cccnc1 (stereo not given),inactive,
